# Source: the supplement of paper PMC12636033
# ± gives the standard deviation of the averaged measurements. The full ranking holds about 33,000 sequences; the median of “E-score (rank enrichment, -0.5 to 0.5)” is about -0.0028, and the highest 2% start at about 0.23. The sample holds the highest values, similar sequences and a random draw of the others, so the mix is not that of the screen.
# System: 2Sb-muMax20 (muMax20 with two 1,3-bis(methyl)benzene Cys staples, A13C/A17C and Q88C/A92C, C-terminal Lys)
# Experiment: PBM 8-mer E-score (E-score (rank enrichment, -0.5 to 0.5)); higher = stronger preferential binding
# Protocol: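 Protein binding microarray (universal PBM chip covering all 10-mers in fixed probe flanks) with chemically synthesized human Max(13-93) bHLH-LZ analogs (not full-length Max) bearing noncanonical residues (hArg, Tha, Aib, Nle at 65) and aromatic Cys staples. Read-out per 8-mer (and its reverse complement): E-score (rank-based enrichment, -0.5 to 0.5) and Z-score of median probe intensity.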
row,Sequence,PBM 8-mer E-score
1,CTCCGTCC,-0.114 ± 0.018
2,GGCGGGAA,0.0557 ± 0.014
3,AGCAGATC,-0.143 ± 0.068
4,AGGAACTG,-0.188 ± 0.049
5,GCGTACCA,-0.0976 ± 0.0064
6,ACCACGTG,0.432 ± 0.025
7,CATGGGTA,0.053 ± 0.028
8,ACCCACGA,0.0473 ± 0.015
9,GTACCCAA,0.153 ± 0.0022
10,AAGCCAAA,-0.0671 ± 0.036
11,ACACAGAG,-0.0541 ± 0.0044
12,CATCAATA,0.0338 ± 0.066
13,AAAGCCAG,-0.092 ± 0.033
14,CAACTTGC,-0.1303 ± 0.0012
15,TATTGGAA,0.0585 ± 0.0063
16,GCGACGCC,-0.126 ± 0.025
17,CTCGAGCC,0.0235 ± 0.047
18,AACGGTGG,-0.0485 ± 0.0095
19,AACGTACA,0.0315 ± 0.031
20,CACCCCTG,0.0699 ± 0.055
21,TATAAATA,0.133 ± 0.019
22,CAATAATA,0.233 ± 0.066
23,AGTGGTAT,0.0204 ± 0.062
24,GAGTTCCA,-0.117 ± 0.052
25,ATAAATAA,0.111 ± 0.012

row,Sequence,PBM 8-mer E-score
1,GAGTGGGA,-0.0417 ± 0.045
2,CCACCTTC,0.0963 ± 0.024
3,GGTGGGAA,0.0964 ± 0.019
4,ACCCACCT,0.13 ± 0.029
5,AATACTCA,0.102 ± 0.013
6,AAAAACGA,0.256 ± 0.03
7,GAGTCGGA,-0.0932 ± 0.037
8,AGTAATAG,0.255 ± 0.043
9,ATGTAATG,0.155 ± 0.013
10,CCCCGTAA,0.276 ± 0.014
11,AATATATC,0.19 ± 0.013
12,AAATATTA,0.243 ± 0.032
13,ACGTGGGC,0.169 ± 0.022
14,ATGAATTC,0.133 ± 0.015
15,ATCACGTG,0.4 ± 0.014
16,CCGATGCC,-0.029 ± 0.062
17,AATGCAAC,0.0741 ± 0.045
18,ATAACCTC,0.175 ± 0.016
19,AATATGAA,0.271 ± 0.004
20,AATACAAT,0.105 ± 0.028
21,CTGCACGC,0.0673 ± 0.012
22,ACGTAGAA,-0.00421 ± 0.0043
23,CCACAACA,0.0344 ± 0.024
24,GGTGGGCA,0.262 ± 0.0056
25,AACTGAGG,-0.066 ± 0.0013

row,Sequence,PBM 8-mer E-score
1,AACAAGAT,0.136 ± 0.05
2,ACACGTGA,0.3874 ± 0.0005
3,CTTAGCCA,-0.0016 ± 0.011
4,ACGCGAAG,-0.0725 ± 0.09
5,GGGGCTAA,0.0894 ± 0.033
6,ATGGCTAC,0.106 ± 0.049
7,AATGGACA,0.0255 ± 0.059
8,AACACAAG,0.141 ± 0.016
9,CGGGGGAA,-0.121 ± 0.028
10,GATGGCAA,0.242 ± 0.012
11,ATCGGATC,-0.225 ± 0.064
12,TATATGAA,0.159 ± 0.022
13,AAAGAATG,0.0117 ± 0.014
14,AATTTCCC,0.301 ± 0.032
15,ACCTGCGC,-0.114 ± 0.011
16,CAATCACG,0.231 ± 0.021
17,AAAGTTAT,0.0271 ± 0.025
18,ATATTATG,0.277 ± 0.026
19,AATACGGA,0.0895 ± 0.071
20,CATGTGCC,0.161 ± 0.0077
21,AACCCACT,0.059 ± 0.037
22,AAAAGCCA,0.0803 ± 0.036
23,ATCCCGAG,-0.0644 ± 0.021
24,CTGTAACA,-0.00643 ± 0.026
25,ACTTTCTG,-0.0565 ± 0.016

row,Sequence,PBM 8-mer E-score
1,AATATGGG,0.178 ± 0.024
2,ACAACCAC,0.076 ± 0.093
3,AATTTATG,0.238 ± 0.043
4,ATTGCTAA,-0.034 ± 0.043
5,ATAATTTG,0.132 ± 0.036
6,ATATAACC,0.16 ± 0.041
7,CACGTATA,0.0602 ± 0.053
8,TGGAATAA,0.0314 ± 0.022
9,CCCGCCCC,0.241 ± 0.1
10,CAATAAAA,0.284 ± 0.016
11,CTGTTTCC,-0.0107 ± 0.033
12,ATACTAAA,0.274 ± 0.073
13,ATTGTCGA,0.0736 ± 0.034
14,ACACCTCA,0.0903 ± 0.038
15,GAAACATC,0.0426 ± 0.019
16,GAGCAGCA,-0.143 ± 0.042
17,ACACGTTA,0.08518 ± 0.00069
18,ATGAGGGC,0.0989 ± 0.0016
19,GGCCAAAC,-0.0918 ± 0.032
20,CAAGATAA,0.253 ± 0.025
21,GGTCTCTA,-0.0733 ± 0.014
22,ATATGATG,0.141 ± 0.0096
23,ATTGTATA,0.273 ± 0.017
24,ATACAAAT,0.148 ± 0.12
25,ACAACCCT,-0.0652 ± 0.072

row,Sequence,PBM 8-mer E-score
1,AAACCGTT,-0.108 ± 0.016
2,TACACACA,0.00095 ± 0.038
3,TGTTAACA,0.301 ± 0.013
4,CGAGTTAA,0.0575 ± 0.082
5,CAGTCCGC,-0.188 ± 0.055
6,AACCACGT,0.304 ± 0.0045
7,CGTACCCC,0.246 ± 0.015
8,CTTGTATA,0.164 ± 0.018
9,ACGTGGCT,0.291 ± 0.048
10,CTCGCGAA,-0.117 ± 0.028
11,GTATAAGA,0.212 ± 0.037
12,GGTATATA,0.235 ± 0.013
13,GGAATTCC,-0.26 ± 0.055
14,CAGCAGGC,-0.139 ± 0.04
15,GTTGCTAA,0.124 ± 0.023
16,ACATGTCG,0.166 ± 0.058
17,AAGTTAGC,0.00664 ± 0.0061
18,GAAGGGGA,-0.0692 ± 0.0026
19,CATGATAA,0.262 ± 0.004
20,CCTACAAG,-0.0983 ± 0.063
21,ATCAGCCG,-0.223 ± 0.0056
22,ATCTTAAT,0.232 ± 0.042
23,CTATAATA,0.0375 ± 0.0029
24,AATGGGGA,0.143 ± 0.0043
25,AATACGTA,0.231 ± 0.019

row,Sequence,PBM 8-mer E-score
1,TCCCACCA,-0.0255 ± 0.1
2,TGAATCAA,0.0626 ± 0.026
3,CCTTGTTC,-0.00956 ± 0.048
4,ATAACATC,0.211 ± 0.049
5,CCCCCGGG,-0.43 ± 0.042
6,CTCATTAA,0.154 ± 0.064
7,ATGTAGTA,0.268 ± 0.012
8,CGTCTAGA,-0.162 ± 0.029
9,CAGCTCCG,-0.19 ± 0.065
10,CTTCGTCC,-0.084 ± 0.06
11,AGAAACAT,0.0919 ± 0.038
12,GCACCAGA,-0.126 ± 0.045
13,CACATTAC,0.235 ± 0.017
14,CTCTAGTA,0.103 ± 0.0078
15,CCCACCCC,0.307 ± 0.058
16,ACGTGCAT,0.199 ± 0.0073
17,ATCGCGAG,0.151 ± 0.049
18,CCGGTGGA,-0.167 ± 0.015
19,AATGTATA,0.269 ± 0.02
20,AAATACAC,0.145 ± 0.033
21,AAACACAA,0.153 ± 0.0061
22,CAACACAA,0.0293 ± 0.052
23,CTGAACTA,-0.149 ± 0.065
24,CCCCGCCG,0.161 ± 0.13
25,GTCCGACA,-0.0883 ± 0.025

row,Sequence,PBM 8-mer E-score
1,TCACCCAA,0.154 ± 0.032
2,TCGCCCAA,-0.0719 ± 0.021
3,ACTACTGA,-0.123 ± 0.021
4,GTGAGACA,0.0265 ± 0.039
5,CAATCTAA,0.0541 ± 0.078
6,CCGCGTAC,-0.0836 ± 0.06
7,CGGGGTAG,0.147 ± 0.071
8,ATAGGAAT,-0.00103 ± 0.048
9,ACTATTAT,0.194 ± 0.027
10,AAACAAAT,0.262 ± 0.056
11,CGGTCGGA,-0.196 ± 0.0063
12,CGTATACA,0.0906 ± 0.018
13,ACCCCTAG,0.11 ± 0.029
14,ATTGTCTA,0.277 ± 0.0069
15,CAATACCC,0.216 ± 0.021
16,CCGTTTAA,-0.0517 ± 0.035
17,ATTCTTCA,0.00503 ± 0.029
18,GGATCTTA,-0.014 ± 0.071
19,CAGGAAAC,-0.0883 ± 0.035
20,CCCGGCCG,-0.233 ± 0.084
21,ATATCGAC,0.0358 ± 0.012
22,AGCGTGCC,-0.0325 ± 0.041
